# From the supplement of paper PMC11417369
# ± gives the standard deviation of the averaged measurements. Whole data set: some 25,000 sequences, median “ln(normalized median fluorescence intensity)” near 10, cut for the highest 2% near 12. Shown is part of a subset that was picked to be rich in the highest values.
# Tested on: PfAP2-G AP2 domain (GST-tagged)
# Test: gcPBM binding intensity (ln(normalized median fluorescence intensity)); higher = stronger DNA binding
# Procedure, shortened: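 The highest Masliner-normalised natural-log median intensity across replicate spots of either probe orientation is reported as binding intensity. GST-tagged P. falciparum DNA-binding domains expressed in E. coli were applied for 1 h to an Agilent 4 × 180k array of primer-extended double-stranded 36-bp intergenic genomic probes plus negative controls, and bound protein was detected with Alexa488 anti-GST antibody and scanned at 488 nm.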
row,Sequence,gcPBM binding intensity (ln)
1,AACACTACATAAAACTGTACAATAGTATTTTATTAT [XGTACX_site996],10.9 ± 0.49
2,TTTTCATTTTTTTTTTTTTTTTTTTTTCTTTTTTTT [CACACA_negctrl_site1312],9.52 ± 0.099
3,TTGGGCATAATGTCATGTACACAAATAATTCTTTAT [XGTACX_site861],11.5 ± 1
4,TAATAAAACATATATACACACATTAGATATACATAT [CACACA_site6897],9.92 ± 0.057
5,TATATATACATACGTACACACAAATATTAAAATATA [CACACA_site1951],11.5 ± 1.1
6,TTGGTGGATAAATTTACACACAATAATTTTCGTTCA [CACACA_site467],10 ± 0.14
7,TTTTGGATGAACAGTACATGCAAAAACAAACTTGTA [TGCATGCA_site16],10.8 ± 0.37
8,TTCTTTATTTTTTCTACACACATTATATATTCAAAG [CACACA_site5866],10.12 ± 0.099
9,ATAATTAACAAATACACACACACACGCCCACAAAAA [CACACA_site6389],10.9 ± 0.54
10,TTTTTTGCTAAGTGTACACAAATGTTTATTAATTTA [CACACA_site5859],11.7 ± 1
11,TATATATATATAATGTGTACACAAATATATATTATA [XGTACX_site8786],11.7 ± 1.1
12,TTTTATGAAAAATGGCTTATCTGTAAAGAAGTGGAG [CACACA_negctrl_site1586],10.3 ± 0.36
13,TAAAAATGTGGACACACACACATATTTATATTTAAT [CACACA_site6827],11.4 ± 0.72
14,AACGATATATGTACTACACACATTATGTCATCCTAT [CACACA_site2464],11.5 ± 0.83
15,GAAAATACGTTTAATCGTACATATATATAATATATA [XGTACX_site4243],11.1 ± 0.88
16,AAAAATATATAAACACGTACACACACATATATGTAT [XGTACX_site7436],11.6 ± 0.88
17,TAAAATGAAGGAATATGTACATAAATAAACATATAT [XGTACX_site6266],11.2 ± 0.63
18,ATGCGTTTAGCAAAAAGTACATATATATATAATATT [XGTACX_site1928],11.2 ± 0.73
19,ATATATATTATATGCACACTAATAAGACTATTTAAA [CACACA_site3554],10.1 ± 0.23
20,GTTTTCTAGTGGGGGTGTACATATTTATATTTAATA [XGTACX_site8378],11.7 ± 0.86
21,ATATATATATATATATGTACTTATTTATTTTATATA [XGTACX_site8810],11.5 ± 1.1

row,Sequence,gcPBM binding intensity (ln)
1,TTATAATTTTTCTATTGTACATTTAATAATATATAT [XGTACX_site7326],10.9 ± 0.47
2,TACGAATTAAAAAAGAGTACAAATAAAATATCTACA [XGTACX_site7412],11.3 ± 0.84
3,TTAAAAGAAAATAGGTGTACACATAATATATACATA [XGTACX_site7697],11.8 ± 1
4,AAATGTGTTAATGTGCGTACACATATATATAATATT [XGTACX_site2792],11.7 ± 1.1
5,GAAAGAATAAAATAAACATGCAAATAAAACATAAAA [TGCATGCA_site471],9.81 ± 0.2
6,TTGTACTACAATCCTTTATTTATTTAAACCTGTATG [CACACA_negctrl_site428],11.6 ± 1.1
7,ATTTGGCATAAACACACACACACACCCACCCACATA [CACACA_site8096],10.6 ± 0.38
8,TTTTTATAAAAATTATTAAAAAAATTATTTATAGCT [CACACA_negctrl_site265],9.54 ± 0.12
9,ACAGATATACATAAAAAAAAAATAATTTTACATATA [CACACA_negctrl_site929],9.765 ± 0.049
10,TATTTGTTTTTATATAGTACATAAATATATATATAT [XGTACX_site7834],10.9 ± 0.61
11,TATGGAATAATACGCGTACACACATATATATATTAA [CACACA_site132],11.6 ± 0.93
12,AGAGTATATATATATGCATGCATATCTCATATTTAT [TGCATGCA_site509],9.71 ± 0.13
13,TGAATATAACAAATATGTACTTAAAATTGTTATATT [XGTACX_site5679],11.1 ± 0.76
14,ATATATATATATATATGTACATAATGCATATAATAT [XGTACX_site6142],11.1 ± 0.52
15,ACCTATTTATAATAGTGTACGTACAAATTTGTTTAC [XGTACX_site8176],11.7 ± 0.89
16,ATATATTTATATTTGTGTACATATTTATTATATTTA [XGTACX_site404],11.5 ± 0.67
17,TCTATTTTCTTATGAATGCACTAATTTATAAAACGT,10.1 ± 0.13
18,AAAAAAAAATTAATATATAAAAGGATATATATATAT [GTGCAC_negctrl_site449],9.77 ± 0.46
19,TATATAATATATTTATGTACGTATTTAAAAATTTAT [XGTACX_site160],11.6 ± 0.98
20,ATTAAGTTCAAATGTAGTACGTGTAAAAAAAAAAAA [XGTACX_site1578],11.4 ± 0.83
21,TAAAATTTAAAAAGGTGTACACTATAAATTAAAATA [XGTACX_site2081],11.7 ± 0.95

row,Sequence,gcPBM binding intensity (ln)
1,AATACATATGGGTGTACACATTATATATATATATAT [CACACA_site4601],11.6 ± 0.89
2,AATAATTGTTATAGTTGTACAATACATATATTACAA [XGTACX_site30],11.3 ± 0.63
3,AAAAAAAAAAAAAGTACACACTTATAAAATATTATG [CACACA_site4639],11.6 ± 1.1
4,TGGAATAATACGCGTACACACATATATATATTAATA [CACACA_site131],11.8 ± 0.97
5,CTTATACATAAATTTTGTACACACAAAAAAAAAAAA [XGTACX_site2665],11.2 ± 1.1
6,ATAAATATTTACAAAAGTACACATAACTTTAGATAT [XGTACX_site1685],11.4 ± 0.9
7,TCTTAAAATCGGAAATGAAATAAAGTTTACAATATG [TGCATGCA_negctrl_site553],9.87 ± 0.071
8,TAAACATATAAAAAGGGTACACATTAAACATAGTAT [XGTACX_site7096],11.3 ± 0.79
9,TCTGTAGTTTTTTACAGTACTTTTAGGTAATACATA [XGTACX_site7417],11 ± 0.79
10,AAAAAAAATTTTATCTGTACACATTTTTTTCTTTTT [XGTACX_site4229],11.6 ± 0.74
11,AAAAAAAAGAAAAACACACACATATATATATATAAT [CACACA_site4707],9.72 ± 0.042
12,TATACACATATATACACACACATATATAAATAAATA [CACACA_site7579],10 ± 0.23
13,TGACTTTGTTGAATTTGTCCTCTTAACTCATAATAT [GTGCAC_negctrl_site217],10.6 ± 0.48
14,TAAAAATGATCAAAGGGTACAGTATTAATTAAAAAA [XGTACX_site1079],11.3 ± 0.93
15,AATGGTTCAACGTAGTGTACGTAATAAATAATAAAT [XGTACX_site8668],11.8 ± 0.95
16,AATAAAAATAATGAATGTACATATATATATACAATA [XGTACX_site3342],10.9 ± 0.4
17,TATATATATATCAAGTGTACTTGTGTTTGTAATATT [XGTACX_site8854],11.4 ± 1
18,TATATTAATATGAAAAGTACACATTCTATATATATA [XGTACX_site929],11.4 ± 0.91
19,TATATAAAAATATGTTGTACGCATTTATAAATATAT [XGTACX_site3758],11.6 ± 0.98
